The text below walks through data of paper PMC4552634, “A New Set of Chemical Starting Points with Plasmodium falciparum Transmission-Blocking Potential for Antimalarial Drug Discovery” (PLoS ONE, 2015).

Read-outs that look alike come from different tables or passages of the source. Out of some 13,000 compounds screened, about 3,200 (25%) showed an effect of 50% or more. The list shows a part of the results.

For orientation: % Inhibition means the relative decrease from the control value, in per cent.

In this assay the test system is P. falciparum stage V gametocytes. Details: BacTiter-Glo ATP luminescence viability of purified stage V gametocytes in 384-well plates, per cent inhibition versus DMSO. Particulars: 48 h, 5 µM, inhibitor.

As to `O=C(c1ccccc1F)N(Cc1ccc(Cl)cc1)c1ccccn1` [TCMDC-124909], the “% Inhibition” value turned out to be -19.06%.
For the compound `COCn1ccc2c3c(N)nc(N)nc3ccc21` [TCMDC-137505], the “% Inhibition” value is listed as 0.2853%.
For `COc1ccc(-n2ccnc2)cc1CNC1CCN(CC2Cn3c(=O)ccc4ccc(F)c2c43)CC1` (stereo not drawn) [TCMDC-134407], the “% Inhibition” value is listed as -10.31%.
In the case of `CCN(CC)CCN(Cc1ccc(-c2ccc(C(F)(F)F)cc2)cc1)C(=O)Cn1c(/C=C/c2ccco2)nc(=O)c2ccccc21` [TCMDC-140939], the “% Inhibition” value was determined as 82.58%.
Still for that read-out and setting: as for `CC(=O)Nc1cccc(C(=O)Nc2nc3ccc(-c4cc(=O)[nH]c(Nc5ccccc5Cl)n4)cc3[nH]2)c1` [TCMDC-135793], the figure is -20.56%.
Regarding `CC(C)c1ccc(CN2CCC(CNC(=O)c3cc(-c4ccc(N(C)C)cc4)cs3)C2)cc1` (stereo not drawn) [TCMDC-134440], the “% Inhibition” value worked out at 77.06%.
Still for that read-out and setting: as for `COc1cc2nc(N3CCC(CNC(=O)c4ccc(OC(F)(F)F)cc4)CC3)nc(N)c2cc1OC.O=C(O)C(F)(F)F` [TCMDC-138211], the figure is -26.96%; as for `O=C(Nc1ccc(Cl)cc1)NC1CCN(CCCCCNC(=O)C2CC2c2ccc(Cl)c(Cl)c2)CC1` (stereo not drawn) [TCMDC-136251], -16.96%.
With `O=C(Nc1ccc(OC2CCN(Cc3ccc(F)cc3)C2)cc1)c1cccs1` (stereo not drawn) [TCMDC-133753], the “% Inhibition” value was found to be 15.26%.
Turning to `CCN1CCC(N(Cc2ccc(-c3ccc(C(F)(F)F)cc3)cc2)C(=O)Cn2nc(C)c(=O)cc2SCc2ccc(F)cc2)CC1` [TCMDC-141284], the “% Inhibition” value is recorded as 72.73%.
For `N#Cc1ccc(NC(=Nc2ccccc2Br)N(C2CCCCC2)C2CCCCC2)c(O)c1` [TCMDC-140131], the “% Inhibition” value was -34.98%.
On to `CC(C)(C)c1ccccc1OCCCON1C(N)=NC(N)=NC1(C)C` [TCMDC-131751], for which the “% Inhibition” value is 48.16%.
Turning to `Cc1cccc(-c2nn(-c3ccccc3)cc2C(=O)Nc2nnc(C)o2)c1` [TCMDC-125039], the “% Inhibition” value was -1.826%.
The same measure, in the same setting: as for `COc1cc2nc(N3CCC(c4ccccc4)CC3)nc(NCc3ccc(=O)[nH]c3)c2cc1OC` [TCMDC-136497], the figure is -1.844%; as for `Cc1cccc(-c2cccc(CNc3nc(NCCc4ccc(O)cc4)nc(N4CCNCC4)n3)c2)c1` [TCMDC-133810], 31.6%.
On to `Cc1ccccc1CNC(=O)Nc1cccc(-c2csc(N=C(N)N)n2)c1` [TCMDC-139553], for which the “% Inhibition” value was determined as 79.76%.
As for `O=C(NCc1ccccc1[S+]([O-])c1ccccc1CO)C(F)(F)F` (stereo not drawn) [TCMDC-137886], the “% Inhibition” value worked out at 0.169%.
For `O=C(Nc1ccccc1)c1nn(CCCN2CCC(N3CCCC3)CC2)cc1-c1ccc(Cl)c(Cl)c1` [TCMDC-141727], the “% Inhibition” value worked out at 76.09%.
As to `O=C(Nc1cccc(CN2CCN(C(=O)c3ccccc3)CC2)c1)c1ccco1` [TCMDC-136321], the “% Inhibition” value is on record as -15.6%.
For the compound `Cn1c(=N)n(CC(=O)OCc2ccc(OCc3ccccc3)cc2)c2ccccc21` [TCMDC-138698], the “% Inhibition” value came out at 4.888%.
Take `CC(C)=CC1C(C(=O)n2c(N)nc3ccccc32)C1(C)C` (stereo not drawn) [TCMDC-131688]: the “% Inhibition” value is 3.871%.
In the case of `O=C(NCc1ccccc1)c1ccc(C(=O)NCC2CNCCO2)cc1` (stereo not drawn) [TCMDC-136507], the “% Inhibition” value was found to be 8.876%.
With `COc1ccc([N+](=O)[O-])cc1N(Cc1ccccc1-c1ccccc1)S(=O)(=O)c1ccc(C(F)(F)F)cc1` [TCMDC-141595], the “% Inhibition” value was -1.284%.
On the same count and under the same terms, as for `COc1ccnc(NCCCNCc2cn(S(=O)(=O)c3ccccc3)c3ccccc23)c1` [TCMDC-140380], the figure is 99.09%; as for `CCN(CC)CCCC(C)Nc1ccnc2cc(Cl)ccc12` (stereo not drawn) [TCMDC-123988], 8.457%; as for `Cc1cccc2[nH]c(-c3ccc(-c4cccc(NC(=O)Cc5cnc[nH]5)c4)cc3)nc12` [TCMDC-136942], 73.44%.
As for `Cc1ccc(C(=O)Nc2cccc(-c3ccc(N4CCN(C)CC4)nn3)c2)cc1[N+](=O)[O-]` [TCMDC-124931], the “% Inhibition” value was 60.61%.
Consider `OC1CCCN(Cc2ccc(-c3ccc(-c4nc5ccc(F)cc5[nH]4)s3)cc2)C1` (stereo not drawn) [TCMDC-133821], for which the “% Inhibition” value stood at -16.69%.
As to `CC(C)c1ccc(CN2CCC(CNC(=O)c3cc(-c4ccccc4F)cs3)C2)cc1` (stereo not drawn) [TCMDC-134436], the “% Inhibition” value was 107.7%.
Turning to `CNCc1cccc(-c2ccc3ccnc(N)c3c2)c1` [TCMDC-136794], the “% Inhibition” value is 70.03%.
Take `COc1ccc2nccc([C@@H](O)CN3CCC(NCc4nc5c(cc4Cl)SCC(=O)N5)C(F)C3)c2c1` (stereo partly drawn) [TCMDC-141717]: the “% Inhibition” value (% Inhibition) is recorded as 2.766%.
For `N#Cc1ccc(N(CCNS(=O)(=O)c2cc(Br)c(Cl)s2)Cc2ccccc2C(F)(F)F)cc1C(F)(F)F` [TCMDC-135822], the “% Inhibition” value is listed as 50.22%.
Regarding `COc1cc(Nc2nccc(N3CCC(NC(=O)C(C)c4ccc(Cl)cc4)C3)n2)cc(OC)c1OC` (stereo not drawn) [TCMDC-133623], the “% Inhibition” value amounted to 58.38%.
Consider `CC(C)N1CCC(N(Cc2ccc(-c3ccc(C(F)(F)F)cc3)cc2)C(=O)Cn2c(CCc3cccc(F)c3F)cc(=O)c3c2CCC3)CC1` [TCMDC-141280], for which the “% Inhibition” value is on record as 120.6%.
In the case of `C=CCOc1ccc(C(=O)Nc2nonc2-c2ccc(OC)c(OC)c2)cc1` [TCMDC-125178], the “% Inhibition” value amounted to 71.05%.
In the case of `O=C(Nc1ccccc1)N(Cc1cccc(-c2ccc(CNCc3ccc4c(c3)OCO4)cc2)c1)C1CCN(Cc2ccccc2)CC1` [TCMDC-140591], the “% Inhibition” value came out at 67.97%.
The same measure, in the same setting: as for `Brc1ccc(Nc2nc3ccccc3nc2Nc2ccc(Br)cc2)cc1` [TCMDC-125776], the figure is -38.43%; as for `C=CC(C)C1OC(=O)c2cc(OC)cc(OC)c21` (stereo not drawn) [TCMDC-138676], 102.9%; as for `CCCCC(=O)NC(c1cccs1)c1cc(Cl)c2cccnc2c1O` (stereo not drawn) [TCMDC-123653], 45.79%.
Still for that read-out and setting: as for `Cn1c(=N)cc(-c2cccc(I)c2)c2c(=O)[nH]c(N)nc21` [TCMDC-137835], the figure is 7.838%; as for `N#Cc1ccc(N(CCOc2ccc(Cl)c(F)c2)Cc2ccccc2C(F)(F)F)cc1C(F)(F)F` [TCMDC-132797], -6.991%; as for `COc1ccc(-c2ccc(NC(=O)c3cccc(C#N)c3)cc2)cc1CN1CCC(O)CC1` [TCMDC-132534], -38.76%.
Same read-out and setting: as for `CC(C)C(=O)ONC1=NC(C)(C)N(OCCCOc2cc(Cl)c(Cl)cc2Cl)C(NOC(=O)C(C)C)=N1` [TCMDC-131788], the figure is -4.555%.
On to `CCC[C@@H]([C@@H](CC(C)C)C(=O)N[C@@H](CCCCNC(=O)c1cccc(OC)c1)C(=O)Nc1nccs1)N(O)C=O` [TCMDC-137305], for which the “% Inhibition” value is given as 57.38%.
Take `CN(Cc1cccc(O)c1)C1CCN(c2cc(NC(=O)c3ccc(F)cc3)ccn2)CC1` [TCMDC-134965]: the “% Inhibition” value is -26.89%.
Same read-out and setting: as for `O=C(/C=C/c1ccc(C(F)(F)F)cc1)NCCCCCN1CCCN(C(=O)Nc2ccc(Cl)c(C(F)(F)F)c2)CC1` [TCMDC-136105], the figure is -22.56%; as for `CCCC(=O)Nc1ccc(OCCCN(Cc2ccccc2OC(F)(F)F)c2ccc(C#N)c(C(F)(F)F)c2)cc1` [TCMDC-135667], 14.29%; as for `CN1CCC(OC(=O)c2cc3cc(-c4ccccc4)ccc3n2S(=O)(=O)c2ccccc2)CC1` [TCMDC-139104], 88.58%.
With `O=[N+]([O-])c1cccc(CNCC2CCN(CC3CCCCC3)CC2)c1` [TCMDC-139468], the “% Inhibition” value is on record as 9.865%.
Regarding `CC(CN(C)C)C(=O)Nc1cccc(-c2ccc(-c3nc4ccc(F)cc4[nH]3)cc2)c1` (stereo not drawn) [TCMDC-137106], the “% Inhibition” value is recorded as -31.14%.
Turning to `COc1ccc(C2(CNCC(O)c3cccc([N+](=O)[O-])c3)CCCCC2)cc1OC` (stereo not drawn) [TCMDC-125753], the “% Inhibition” value came out at 32.79%.
For `COc1ccc(CNC2CCN(C)CC2)cc1-c1ccc(S(=O)(=O)NCC2CCCO2)s1` (stereo not drawn) [TCMDC-132478], the “% Inhibition” value stood at 30.18%.
Consider `Nc1nc(N)c2c(Oc3ccc(Cl)c(Cl)c3)cccc2n1` [TCMDC-137740], for which the “% Inhibition” value was found to be -61.22%.
On the same count and under the same terms, as for `COC(=O)c1ccc(CC(C)NCC(O)c2cccc(OC(F)(F)F)c2)cc1` (stereo not drawn) [TCMDC-131487], the figure is 26.86%.
As to `Fc1ccc2nc(-c3ccc(-c4cccc(CN5CCC(CCN6CCCCC6)CC5)c4)cc3)[nH]c2c1` [TCMDC-133933], the “% Inhibition” value came to 114%.
Turning to `O=C(O[C@@H]1CN[C@H](C#Cc2cc3ncnc(Nc4ccc5c(cnn5Cc5cccc(F)c5)c4)c3s2)C1)N1CCCC1` [TCMDC-135355], the “% Inhibition” value is -4.612%.
For `CN(C)CCOc1ccc(-c2cc(-c3ccnc(N)n3)c(-c3ccc(Cl)c(O)c3)o2)cc1` [TCMDC-141338], the “% Inhibition” value worked out at -4.532%.
Take `CC(C)c1cccc(C(C)C)c1NC(=O)NNC(=O)c1ccc(CCN2CCC(c3nc(COCC(F)(F)F)c(-c4ccc(F)cc4)o3)CC2)cc1` [TCMDC-131908]: the “% Inhibition” value is recorded as -22.37%.
For the compound `CCOc1ccc2nc(C)cc(NN=Cc3ccccc3)c2c1` [TCMDC-142094], the “% Inhibition” value came out at -27.91%.
Still for that read-out and setting: as for `CC(=O)Nc1nc(C(=O)Nc2ccc(-c3cccc(-c4nc5c(C)cccc5[nH]4)c3)cc2)cs1` [TCMDC-137131], the figure is -2.039%; as for `CN1CCC(NCc2ccc(-c3cccc(-c4nc5ccccc5[nH]4)c3)cc2)CC1` [TCMDC-132551], 85.21%; as for `CN(CCCCN)Cc1ccc(-c2ccc(Cl)cc2)cc1` [TCMDC-140123], 92.64%.
For `CC(=O)Nc1nc(C(=O)Nc2ccc(-c3cccc(-c4nc5ccc(F)cc5[nH]4)c3)cc2)cs1` [TCMDC-137122], the “% Inhibition” value worked out at -21.41%.
As to `CC(C)Nc1nc(NC2CCCCC2)nc(N2CCCCCCC2)n1` [TCMDC-139688], the “% Inhibition” value is given as -95.56%.
`CCNc1cc(C(=O)N[C@@H](Cc2ccc(F)c(F)c2)[C@H](O)CNC2CCCCC2)cc(N2CCCCS2(=O)=O)c1` [TCMDC-135060]: the “% Inhibition” value is 26.39%.
In the case of `CC[C@H]1CN2CC[C@H]1C[C@H]2[C@H](O)c1cc(/C=C/c2ccccc2)nc2ccc(OC)cc12` [TCMDC-141329], the “% Inhibition” value is on record as 62.86%.
`N#Cc1ccc(C(=O)Nc2cc(-c3cccc(O)c3)cc3[nH]ncc23)cc1` [TCMDC-134118]: the “% Inhibition” value was 16.86%.
In the case of `CCCCN(C)CC#Cc1ccc(-c2ccc3[nH]c(C)c(Br)c(=O)c3c2)cn1` [TCMDC-136285], the “% Inhibition” value is recorded as 11.41%.
With `CCNc1cc(C)nc(Nc2ccc(NC(=O)c3cccs3)cc2)n1` [TCMDC-124981], the “% Inhibition” value is -23.08%.
For the compound `COc1ccc(-c2ccc3c(-c4ccc(F)cc4)cnc(N)c3c2)cn1` [TCMDC-134503], the “% Inhibition” value was 16.03%.
As to `CCCCc1cc(NCc2ccncc2)nc(Nc2cccc(OC)c2)n1` [TCMDC-133999], the “% Inhibition” value is given as -9.372%.
Turning to `CC(C)NCC(O)Cn1c2ccc(Br)cc2c2cc(Br)ccc21` (stereo not drawn) [TCMDC-124100], the “% Inhibition” value stood at 43.74%.
Take `Oc1ccc(CN2CCN(CCOC(c3ccccc3)c3ccccc3)CC2)cc1Cl` [TCMDC-135690]: the “% Inhibition” value was -0.9629%.
The same measure, in the same setting: as for `Cc1cc2ccc(-c3cccc(CN)c3)cc2nc1N` [TCMDC-137624], the figure is 65.41%.
Regarding `O=C(Nc1ccc(-c2nc3ccccc3[nH]2)cc1)c1cccc(S(=O)(=O)N2CCCC2)c1` [TCMDC-125262], the “% Inhibition” value was -9.526%.
